Inconclusive results are not listed. A number with no mark means an inactive call. Calls come from the whole dose curve; as a rule, active = well fitted curve in either direction with a large enough effect (not every such curve was filed as active); inconclusive = small, poorly fitted or top-dose-only effect, or another doubt; inactive = flat fitted curve, though single readings scatter.
Test: AP1 Signaling Pathway (AID 357);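 note: ME-180 reporter cells stimulated with EGF at its EC50 level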
Conditions: ME-180 (cervical carcinoma) AP-1-bla reporter, EGF-induced, beta-lactamase ratio, 5 h; at 17.2 µM (top of the series) unless noted
Outline: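 In this screen, ME-180 cells in Opti-MEM with 0.5% dialyzed FBS received EC50 EGF and compound titrations for 5 h. AP-1 reporter beta-lactamase was detected via CCF4 ratio, giving AC50 for positive and negative modulators.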
% is set by controls: 0 for no effect and ±100 for the full control effect.

| Compound | activity change, negative = inhibition |
| --- | --- |
| CC1(C)SC2[C@H](NC(=O)C(NC(=O)N3CCNC3=O)c3ccccc3)C(=O)N2C1C(=O)O (stereo partly specified) | -0.219% |
| Cc1c(C2Nc3ccccc3NC3=C2C(=O)CC(C)(C)C3)cnn1C (stereo unspecified) | -9.46% |
| COc1cccc(N2CCN(C3CC(=O)N(c4cccc(Cl)c4)C3=O)CC2)c1 (stereo unspecified) | -3.08% |
| COc1ccc(OC)c(C2C(C#N)=C(N)Oc3cc(C)n(Cc4ccccn4)c(=O)c32)c1 (stereo unspecified) | 1.88% |
| COC(=O)c1[nH]c2cc(OC)ccc2c1NC(=O)CN1CCC(C(N)=O)CC1 | -3.69% |
| CCCC(=O)Nn1cnc2c(c1=O)C1(CCCC1)Cc1ccccc1-2 | -5.55% |
| COc1ccc(Cn2c(CCCO)nc3ccccc32)cc1OC | -8.44% |
| CCOC(=O)Cc1nnc(Nc2cccc(O)c2)c2ccccc12 | -12.7% |
| COc1ccc(C2=Nn3c(nnc3-c3cccnc3)SC2)cc1OC | -11.2% |
| CCOc1ccc(C2=Nn3c(nnc3-c3cccnc3)SC2)cc1 | 3.18% |
| Cc1ccc(C2/C(=C(/O)c3cnn(-c4ccccc4)c3C)C(=O)C(=O)N2CCN2CCOCC2)o1 (stereo unspecified) | -8.72% |
| Cc1nn(C)cc1/C=N/O | 10.9% |
| CCSc1nc(N)c2c3c(sc2n1)CCC3 | -12.5% |
| COn1c(SC2CCCCC2)nc2ccccc2c1=O | -10.8% |
| Cc1nn(CC(=O)N2CCOCC2)c(=O)c2ccccc12 | 10.7% |
| CC1(C)CC(=O)C2=C(C1)OC(N)=C(C#N)C2C1C=CCCC1 (stereo unspecified) | 3.93% |

From PubChem BioAssay (NCATS)
